Measured values reported in PubChem BioAssay.
Values joined by “and” are separate entries in the source; they are usually repeats but may differ in a detail not shown here. Equal values may be shown once. Active and inactive are the calls of the source. Rule as the data show it: active = inhibition above about 80%; inactive = the rest.

assay: growth inhibition, single agent or in combination, cell-based, chromothripsis tumors, cisplatin or BGB combos (AID 1671449); settings: LFS_MB_P medulloblastoma cells, measured here: combination with cisplatin, at 0.5 µM, stronger effect = higher value;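 also: cells exposed for 96 hours; 0% = vehicle DMSO and 100% = killing by high DMSO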

Structure (SMILES)	inhibition
O=C(O)P(=O)(O)O	-28.3%
C[C@H]1COc2c(C3(N)CC3)c(F)cc3c(=O)c(C(=O)O)cn1c23	-7.85%
Nc1nc2c(ncn2CCC(CO)CO)c(=O)[nH]1	-43% and 6.39%
CN(C)/N=N/c1nc[nH]c1C(N)=O	-35.1% and -31.1%
CC1CCc2cc(F)cc3c(=O)c(C(=O)O)cn1c23 (stereo not given)	98.2% and -27%
CCN1CCN(c2cc3c(cc2F)c(=O)c(C(=O)O)cn3C2CC2)CC1	-35.9%

same assay, conditions: LFS_MB_P medulloblastoma cells, measured here: combination with cisplatin, at 5 µM, stronger effect = higher value

Structure (SMILES)	inhibition
O=C(O)P(=O)(O)O	-12.6%
C[C@H]1COc2c(C3(N)CC3)c(F)cc3c(=O)c(C(=O)O)cn1c23	-33.3%
Nc1nc2c(ncn2CCC(CO)CO)c(=O)[nH]1	-0.859% and -46.3%
CN(C)/N=N/c1nc[nH]c1C(N)=O	-14.4% and -39%
CC1CCc2cc(F)cc3c(=O)c(C(=O)O)cn1c23 (stereo not given)	-36.8% and -23.2%
CCN1CCN(c2cc3c(cc2F)c(=O)c(C(=O)O)cn3C2CC2)CC1	-7.57%

assay: growth inhibition, single agent and combos, cell-based, chromothripsis tumors, cisplatin or BGB combos (AID 1671450); settings: HDN33 neuroblastoma cells, BGB combo, at 5 µM, stronger effect = higher value;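 also: cells exposed to compound for four days; 0% = vehicle DMSO and 100% = cell killing by high DMSO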

Structure (SMILES)	inhibition
O=C(O)P(=O)(O)O	-58%
C[C@H]1COc2c(C3(N)CC3)c(F)cc3c(=O)c(C(=O)O)cn1c23	-18.1%
Nc1nc2c(ncn2CCC(CO)CO)c(=O)[nH]1	-37% and 3.74%
CN(C)/N=N/c1nc[nH]c1C(N)=O	18.6% and -37%
CC1CCc2cc(F)cc3c(=O)c(C(=O)O)cn1c23 (stereo not given)	-3.97% and 10%
CCN1CCN(c2cc3c(cc2F)c(=O)c(C(=O)O)cn3C2CC2)CC1	-5.32%

same assay, conditions: HDN33 neuroblastoma cells, at 0.5 µM, stronger effect = higher value

Structure (SMILES)	inhibition
O=C(O)P(=O)(O)O	-36.9% (inactive)
C[C@H]1COc2c(C3(N)CC3)c(F)cc3c(=O)c(C(=O)O)cn1c23	-10.4% (inactive)
Nc1nc2c(ncn2CCC(CO)CO)c(=O)[nH]1	-21.5% (inactive) and -13.7% (inactive)
CN(C)/N=N/c1nc[nH]c1C(N)=O	0.39% (inactive) and -45.8% (inactive)
CC1CCc2cc(F)cc3c(=O)c(C(=O)O)cn1c23 (stereo not given)	3.55% (inactive) and 8.84% (inactive)
CCN1CCN(c2cc3c(cc2F)c(=O)c(C(=O)O)cn3C2CC2)CC1	-11.2% (inactive)

same assay, conditions: HDN33 neuroblastoma cells, cisplatin combo, at 5 µM, stronger effect = higher value

Structure (SMILES)	inhibition
O=C(O)P(=O)(O)O	-60.9%
C[C@H]1COc2c(C3(N)CC3)c(F)cc3c(=O)c(C(=O)O)cn1c23	-7.06%
Nc1nc2c(ncn2CCC(CO)CO)c(=O)[nH]1	-35.4% and 5.76%
CN(C)/N=N/c1nc[nH]c1C(N)=O	25.6% and -37.1%
CC1CCc2cc(F)cc3c(=O)c(C(=O)O)cn1c23 (stereo not given)	2.48% and 8.76%
CCN1CCN(c2cc3c(cc2F)c(=O)c(C(=O)O)cn3C2CC2)CC1	14%
